Laboratory results taken from PMC13494018.
A number with no mark means an inactive call. The rule behind the calls is not given here.

B1: design_611_394c5ea9-a0d3-47c4-9d48-89ba6a28fdd0_592_dldesign_0_cycle1_af2pred (protein)
chain: DALKLIEAAAKLAKKIGLEEAAKLAEEAAKLLATGDPEAAGQGVLLLSKAYALAAADPKAAEAAALLRAALAAAAKEAIALARAAR
B2: design_611_394c5ea9-a0d3-47c4-9d48-89ba6a28fdd0_637_dldesign_0_cycle1_af2pred (protein)
chain: SEETKEVAEAAVNAAEQAIKLAKELGDKEIEEKAKKLKEEAKKAAKKGAEALPEAKKLAREAFTLAAKALALYAKAKA
B3: design_611_394c5ea9-a0d3-47c4-9d48-89ba6a28fdd0_705_dldesign_0_cycle1_af2pred (protein)
chain: AEAQEQAKKEYEKAKAVADAALATAKATGDVTAQQAKVLDAAIEAAKKAQELGDGETANKVMQVATKAMTAMAAAG
B4: design_611_394c5ea9-a0d3-47c4-9d48-89ba6a28fdd0_749_dldesign_0_cycle1_af2pred (protein)
chain: AAAEAAAERARQAAKAAMKSLTLAYEALGKPEQAKEDIAKVEKAIEEDPEKGAALARELAAQAAREAIKANAA
B5: design_611_394c5ea9-a0d3-47c4-9d48-89ba6a28fdd0_765_dldesign_0_cycle1_af2pred (protein)
chain: SSREGAAQLLLDVAKQAAAALKAAGGDEERAKKILEEAKKAAATTFEETQKALAKAAREAVKYQAAVEAA
B6: design_611_394c5ea9-a0d3-47c4-9d48-89ba6a28fdd0_785_dldesign_0_cycle1_af2pred (protein)
chain: LKAEAEKLAKEAAAKAKEAAAAGDAVAALAYQAAANMARSALRADPESAAKLLEVGRALKQQGDATHAAFKA
B7: design_611_394c5ea9-a0d3-47c4-9d48-89ba6a28fdd0_881_dldesign_0_cycle1_af2pred (protein)
chain: GAAEAAKALAKGVAASVKRLAKEGLEEAKKDPEKGRAILENAKTFAEAVKATDPEIGDKALKYVEEAKKEAEKIVKE
B8: design_611_394c5ea9-a0d3-47c4-9d48-89ba6a28fdd0_908_dldesign_0_cycle1_af2pred (protein)
chain: AAAAARAAAVAAAEAAAAEAIKELKAAAEEAKTATPEEAAKLMNEMLAKASRQALAMQASGDPAAAAAGARLIAAAVEYAKEIDEAIR
B9: design_611_394c5ea9-a0d3-47c4-9d48-89ba6a28fdd0_940_dldesign_0_cycle1_af2pred (protein)
chain: MKVEEAGNKAKALLVATANAAIAADPARAQEIAKKMAEGIEKIDKLTEEEKKKLDEYSEEEQAKKVEELGKELAKEIA
B10: design_611_394c5ea9-a0d3-47c4-9d48-89ba6a28fdd0_1101_dldesign_0_cycle1_af2pred (protein)
chain: MGGELLLDVMRAAAEAQREIAELGKEKGIPEEVTQALINRVSAAVAAVAKAAIAGDDAAKAAAAAARAAIDATLAEARAL
B11: design_611_394c5ea9-a0d3-47c4-9d48-89ba6a28fdd0_1121_dldesign_0_cycle1_af2pred (protein)
chain: SSSYEEVTAEMAAITAKAQEGVEAAKKDPAEAKKIAAEIAAKAKEIAASGFSEGAAQMAKNAAARVQKVIDAELAK
B12: design_611_394c5ea9-a0d3-47c4-9d48-89ba6a28fdd0_1130_dldesign_0_cycle1_af2pred (protein)
chain: MEEELKKISQAAAQAQQAAIDAKDPALRAELAQAAVEIMKLMDKAAKSTPEEAKKLAEEAEKIAEEAQKKAKASG
B13: design_611_394c5ea9-a0d3-47c4-9d48-89ba6a28fdd0_1153_dldesign_0_cycle1_af2pred (protein)
chain: MEEKKKKIEEEANKVIEEATKVAELAKKHPAMRPALIAANAAISMANNAIRNIENVESAEKQLKVAKALMEYAKATAKALLAAA
B14: design_611_394c5ea9-a0d3-47c4-9d48-89ba6a28fdd0_1178_dldesign_0_cycle1_af2pred (protein)
chain: AELLAAAGELAVEAARYAAEADRFGPEAAPAAELFREAQKLAVQANQNPATAAEYYAKAKELMKKGKELMKKAKA
B15: design_611_394c5ea9-a0d3-47c4-9d48-89ba6a28fdd0_1184_dldesign_0_cycle1_af2pred (protein)
chain: GEAARERGEELVKEAEAALAAAKAAAAADPAAGLAAANAAIGLAVERMEELARLGPEARPAIERLTAIATELSKLALALKAAL
B16: design_611_394c5ea9-a0d3-47c4-9d48-89ba6a28fdd0_1238_dldesign_0_cycle1_af2pred (protein)
chain: SAADEQAKAIAVASTQSILDQAKKILEEHPEIKEEGEKLVEEIKKLLEKAKTGDAATASKALSESLELYGKLAELAK
B17: design_611_394c5ea9-a0d3-47c4-9d48-89ba6a28fdd0_1283_dldesign_0_cycle1_af2pred (protein)
chain: DTAAAQGLLAGVQAFTRRRFEAAERALRAGDREAMLAAARDLETAADIAEATAKQVPPALAAQAQALAKQARERAEEARRAAEA
B18: design_611_394c5ea9-a0d3-47c4-9d48-89ba6a28fdd0_1451_dldesign_0_cycle1_af2pred (protein)
chain: AQAIEVANKTAAAMKKQAEALAAEGEANPETAWKHYETAAKLYEIAADMVAAAGGDPAVAAALKAKAAEYKAKAKAAKAA
B19: design_611_394c5ea9-a0d3-47c4-9d48-89ba6a28fdd0_1469_dldesign_0_cycle1_af2pred (protein)
chain: GKERAVEIMRRGLTEVAKEALKVSPEVAGVVQTALAKAIGAAAESMEKALEVLKKGAEEAEKLDPEIGKKVREVLKKVEEAYKE

target: CD276, Q5ZPR3
Sequence (Q5ZPR3 whole entry): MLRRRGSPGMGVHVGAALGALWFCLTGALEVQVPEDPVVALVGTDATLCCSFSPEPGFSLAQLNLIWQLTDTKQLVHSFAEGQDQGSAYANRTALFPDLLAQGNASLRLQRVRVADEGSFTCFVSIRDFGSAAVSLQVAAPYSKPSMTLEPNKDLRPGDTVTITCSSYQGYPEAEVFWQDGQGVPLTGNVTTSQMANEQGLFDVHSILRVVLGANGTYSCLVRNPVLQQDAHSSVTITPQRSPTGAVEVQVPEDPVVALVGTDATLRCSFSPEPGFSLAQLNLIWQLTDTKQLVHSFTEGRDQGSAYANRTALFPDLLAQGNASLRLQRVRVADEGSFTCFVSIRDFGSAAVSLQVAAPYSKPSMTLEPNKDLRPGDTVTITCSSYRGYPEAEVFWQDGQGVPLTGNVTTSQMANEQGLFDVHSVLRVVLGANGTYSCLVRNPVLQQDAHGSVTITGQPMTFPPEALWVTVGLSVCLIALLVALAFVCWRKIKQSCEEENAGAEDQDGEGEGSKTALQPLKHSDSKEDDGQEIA

Q: With B1 as the binder, how does the “binding in a display sort” value read?
A: not found

Q: How did the “binding in a display sort” value turn out when B2 was run?
A: not found

Q: For B3, which “binding in a display sort” value is on record?
A: not found

Q: For B4, which “binding in a display sort” value is on record?
A: not found

Q: How did the “binding in a display sort” value turn out when B5 was run?
A: not found

Q: Which “binding in a display sort” value does the source give for B6 here?
A: not found

Q: For B7, which “binding in a display sort” value is on record?
A: not found

Q: For B8, which “binding in a display sort” value is on record?
A: not found

Q: For B9, which “binding in a display sort” value is on record?
A: not found

Q: How did the “binding in a display sort” value turn out when B10 was run?
A: not found

Q: B11 was tested. Which “binding in a display sort” value did it give?
A: not found

Q: With B12 as the binder, how does the “binding in a display sort” value read?
A: not found

Q: With B13 as the binder, how does the “binding in a display sort” value read?
A: not found

Q: Which “binding in a display sort” value does the source give for B14 here?
A: not found

Q: How did the “binding in a display sort” value turn out when B15 was run?
A: not found

Q: For B16, which “binding in a display sort” value is on record?
A: not found

Q: For B17, which “binding in a display sort” value is on record?
A: not found

Q: How did the “binding in a display sort” value turn out when B18 was run?
A: not found

Q: B19 was tested. Which “binding in a display sort” value did it give?
A: not found
